From PubChem BioAssay AID382 (SGCOxCompounds, 2006)
The source made the active and inactive calls. The rule behind the calls is not given here.

What follows are compounds tested against Dual specificity protein kinase CLK1 (Homo sapiens) (UniProt P49759) (assay: CLK1 binders by thermal stabilization, biophysical, recombinant human kinase, DSF (AID 382)). Settings: at 10 µM, protein 2 µM, buffer 10 mM HEPES, NaCl 150 mM, hits give high values.
Chain of Dual specificity protein kinase CLK1 (Homo sapiens) (P49759 whole entry, looked up): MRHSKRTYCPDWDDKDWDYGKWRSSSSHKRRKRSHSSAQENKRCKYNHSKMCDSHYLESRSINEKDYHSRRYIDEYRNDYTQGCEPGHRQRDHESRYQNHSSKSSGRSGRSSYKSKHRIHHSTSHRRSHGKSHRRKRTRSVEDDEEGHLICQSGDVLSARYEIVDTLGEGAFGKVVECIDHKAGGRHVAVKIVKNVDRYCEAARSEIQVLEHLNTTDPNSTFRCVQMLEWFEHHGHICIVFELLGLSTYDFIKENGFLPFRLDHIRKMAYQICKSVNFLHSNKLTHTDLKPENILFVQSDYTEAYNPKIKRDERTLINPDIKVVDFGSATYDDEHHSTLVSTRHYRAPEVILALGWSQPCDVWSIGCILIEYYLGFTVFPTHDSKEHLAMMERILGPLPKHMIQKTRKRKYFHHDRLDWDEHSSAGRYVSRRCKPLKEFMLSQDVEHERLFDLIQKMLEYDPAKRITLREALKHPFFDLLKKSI

Tm shift, active:
COc1cc2ncnc(Nc3cccc(O)c3)c2cc1OC 4.15 Celsius
O=C1NC(=O)C(c2c[nH]c3ccccc23)=C1c1c[nH]c2ccccc12 4.13 Celsius
NCCCn1cc(C2=C(c3c[nH]c4ccccc34)C(=O)NC2=O)c2ccccc21 8.48 Celsius
COc1cc(C2Oc3cc(O)cc(O)c3C(=O)C2=O)ccc1O (centres undefined) 6.14 Celsius
O=Nc1c(-c2c(O)[nH]c3ccc(S(O)(O)O)cc23)[nH]c2ccccc12 3.64 Celsius
Cc1cc(O)c2c(c1)C(=O)c1cc(O)cc(O)c1C2=O 3.11 Celsius
COc1cc(O)c2c(c1)oc(=O)c1c3cc(O)c(O)cc3oc21 3.2 Celsius
O=Nc1c(-c2c(O)[nH]c3ccccc23)[nH]c2ccccc12 3.59 Celsius
O=c1cc(-c2ccccc2)oc2cc(O)cc(O)c12 5.03 Celsius
O=c1c(O)c(-c2cc(O)c(O)c(O)c2)oc2cc(O)cc(O)c12 6.89 Celsius

Same assay, conditions: at 10 µM, protein 2 µM, buffer 10 mM HEPES, NaCl 150 mM, with 50 mM Arg/Glu, hits give high values

Tm shift, active:
FC(F)(F)Oc1cccc(-c2cnc3ccc(NC4CCOCC4)nn23)c1 5.17 Celsius
CC(C)[C@@H](CO)Nc1ccc2ncc(-c3ccc(C#N)cc3)n2n1 5.84 Celsius
CCN1/C(=C/C(C)=O)Sc2ccc(OC)cc21 6.91 Celsius
CCC(CO)Nc1ccc2ncc(-c3ccc(O)cc3)n2n1 (centres undefined) 7.54 Celsius

Same assay, conditions: at 10 µM, protein 2 µM, buffer 10 mM HEPES, pH 7.5, NaCl 150 mM, with 50 µM L-Arg/L-Glu (1:1), hits give high values

Tm shift, active:
Fc1ccc(-c2cnc3ccc(NC4CCOCC4)nn23)cc1 5.3 Celsius
CCC(CO)Nc1ccc2ncc(-c3cccc(CO)c3)n2n1 (centres undefined) 5.3 Celsius
CCC(CO)Nc1ccc2ncc(-c3ccc(C(=O)O)cc3)n2n1 (centres undefined) 4.8 Celsius
CC(=O)c1cccc(-c2cnc3ccc(NC4CCOCC4)nn23)c1 5.2 Celsius
c1cncc(-c2cnc3ccc(NC4CCOCC4)nn23)c1 3.3 Celsius
CCC(CO)Nc1ccc2ncc(-c3cccc(C(C)=O)c3)n2n1 (centres undefined) 6.1 Celsius
NC1=N/C(=C2\CCNC(=O)c3[nH]ccc32)C(=O)N1 6 Celsius
Nc1cccc(-c2cnn3ccc(Nc4cccc(Cl)c4)nc23)c1 3.6 Celsius
CC(C)[C@@H](CO)Nc1ccc2ncc(-c3cccc(C(F)(F)F)c3)n2n1 5.1 Celsius
CC(C)[C@@H](CO)Nc1ccc2ncc(-c3cccc(OC(F)(F)F)c3)n2n1 4.6 Celsius
Nc1ccc(-c2cnn3ccc(Nc4cccc(Cl)c4)nc23)cc1 5.8 Celsius
NS(=O)(=O)c1ccc(Nc2nc(OCC3CCCCC3)c3[nH]cnc3n2)cc1 3.9 Celsius
CCN(CC)CCNC(=O)c1c(C)[nH]c(/C=C2\C(=O)Nc3ccc(Cl)cc32)c1C 6.6 Celsius
O=c1[nH]c(O)c2c1c1c3ccccc3nc1n1cncc21 4.5 Celsius
Cc1cc(Nc2nc(-c3ccccc3)nc3ccccc23)n[nH]1 5.8 Celsius
